Screening data: PubChem BioAssay, National Center for Advancing Translational Sciences (NCATS)
An excerpt weighted towards active compounds, which were near 10% of everything screened.
CCT chaperon mod: High-Throughput Screening for Modulators of Cytosolic Chaperonin Activity | purified chaperonin ATPase assay, HTRF ADP detection, 30 min | activity change, % (concentration not given with the values), hits read low | 0.3% of 360,000 active | AID 651819, 2012; in the data active = activity change below about -30%
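TRiC (40 or 20 nM final, by batch activity) in 30 mM Tris pH 7.4, 100 mM KCl, 5 mM MgCl2, 1 mM DTT was treated with compound at 76 uM single dose, then 10 uM ATP, 30 min at 37 °C. ADP was read by HTRF Transcreener.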
MmCpn inh: Inhibitors of TCP-1 ring complex (TRiC) of Methanococcus maripaludis (MmCpn): qHTS | AID 504842, 2011 | 0.031% of 330,000 active | purified Mm-Cpn ATPase, ADP Transcreener TR-FRET | Chaperonin Mm-Cpn (Methanococcus maripaludis) | Potency, µM (titrated, usually from 76.9 µM), without a hit: top-dose activity, negative = inhibition, hits mostly inhibitors; note: potency is the fitted concentration of half-maximal effect; nearly all actives have a fitted effect of over 80% in size
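TR-FRET (320 nm excitation; 590 and 665 nm emission) reports ADP made from 10 uM ATP by 25 nM enzyme; compounds were preincubated 10 min, reaction run 30 min, both at 37°C.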
Sfp inh: qHTS Assay for Inhibitors of Bacillus subtilis Sfp phosphopantetheinyl transferase (PPTase) | AID 1490, 2009 | 3.5% of 310,000 active | Potency, µM, inactives show largest response in the series, negative = inhibition, usual class: inhibitors | Biochemical Sfp PPTase activity, qHTS;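 note: the enzyme is Sfp with the accession as filed and its product quenches rhodamine fluorescence; potency is the fitted concentration of half-maximal effect; 0% = enzyme reaction without inhibitor and -100% = no enzyme wells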
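Step 1, compound plus 15 nM Sfp-PPTase, 15 min, room temperature. Step 2, add rhodamine-CoA (5 uM) and BHQ-2-YbbR (12.5 uM). Step 3, read 525/598 nm fluorescence at 0 and 30 min.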
VDR inhibitor: Inhibitors of the vitamin D receptor (VDR): qHTS; Vitamin D3 receptor (Homo sapiens), P11473; VDR-SRC2-3 peptide fluorescence polarization, 2 h; Potency, µM, without a hit: max response, negative = inhibition, hits mostly inhibitors; 0.93% of 400,000 active; AID 504847, 2011; note: potency is the fitted concentration of half-maximal effect
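VDR–SRC2-3 interaction, FP format. Cmpds 23 nl via pintool, brief spin, 2 h ambient incubation.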
PLK1 PBD inh: qHTS for Inhibitors of PLK1-PDB (polo-like kinase 1 - polo-box domain): Primary Screen | 2.8% of 360,000 active | Plk1 PBD binding of FITC phosphopeptide, fluorescence polarization | Potency, µM, for the others: max response, negative = inhibition, most hits filed as inhibitors | Serine/threonine-protein kinase PLK1 (Homo sapiens), P53350; note: potency is the fitted concentration of half-maximal effect; series mostly up to about 57 µM; nearly all actives have a fitted effect of over 65% in size
G9a block: qHTS Assay for Inhibitors of Histone Lysine Methyltransferase G9a | Histone-lysine N-methyltransferase EHMT2 (Homo sapiens), Q96KQ7 | G9a H3K9 monomethylation, AlphaScreen, 2 h | Potency, µM (top dose mostly 102 µM), for inactives: at the highest dose activity, negative = inhibition, hits mostly inhibitors | 8.8% of 350,000 active; note: potency is the fitted concentration of half-maximal effect; nearly all actives have a fitted effect of over 75% in size
Target sequence (Q96KQ7 913-1193 limits assumed): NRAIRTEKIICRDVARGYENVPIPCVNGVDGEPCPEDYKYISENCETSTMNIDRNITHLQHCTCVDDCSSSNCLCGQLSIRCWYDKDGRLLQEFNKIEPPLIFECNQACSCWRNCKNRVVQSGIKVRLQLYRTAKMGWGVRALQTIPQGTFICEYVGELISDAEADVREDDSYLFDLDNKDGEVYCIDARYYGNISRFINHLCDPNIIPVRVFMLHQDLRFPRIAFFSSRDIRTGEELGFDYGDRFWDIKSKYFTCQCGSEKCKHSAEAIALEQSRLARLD
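Enzyme 20 nM + cpd, 15 min RT; add b-H3K9 pep 500 nM / SAM 20 uM; 2 h RT; anti-H3K9me1 Ab 0.5 ug/mL + SA donor / anti-rabbit acceptor beads 20 ug/mL each, 10 min; AlphaScreen read.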
Sfp inh conf: Confirmation qHTS Assay for Inhibitors of Bacillus subtilis Sfp phosphopantetheinyl transferase (PPTase) | shares compounds with Sfp inh | Sfp PPTase enzymatic assay, qHTS titration | Potency, µM (titrated, usually from 114 µM), for the others: at the top dose activity change, negative = inhibition, most hits filed as inhibitors | 79% of 380 active;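 note: potency is the fitted concentration of half-maximal effect; plate controls were uninhibited Sfp reaction for no effect and no enzyme control for full effect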
Target sequence (Q9F4F7 whole entry, looked up): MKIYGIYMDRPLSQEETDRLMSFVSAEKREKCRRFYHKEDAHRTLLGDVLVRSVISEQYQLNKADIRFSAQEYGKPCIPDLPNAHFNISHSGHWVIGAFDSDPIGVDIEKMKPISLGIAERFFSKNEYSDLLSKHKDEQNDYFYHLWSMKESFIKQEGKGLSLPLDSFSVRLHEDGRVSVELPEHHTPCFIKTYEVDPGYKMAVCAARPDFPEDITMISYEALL
Sfp gel assay: Gel-Based Assay for Inhibitors of Bacillus subtilis Sfp phosphopantetheinyl transferase (PPTase). shares compounds with Sfp inh. purified Sfp, gel-based phosphopantetheinylation read-out. Potency, µM, usual class: inhibitors. 20% of 210 active;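 active = potency below 100 µM; inconclusive = dose-dependent response but potency above 100 µM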;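 note: band intensities scaled against SCH202676 control wells before curve fitting; potency is an IC50 for inhibitors of Sfp transfer activity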
Starred values were filed as active, the others as inactive; i = inactive; ? = inconclusive; . = no result shown; ! = not confirmed by another sample; [ ] = remark or other dose. Unless noted, calls come from the whole dose curve; as a rule, active = well fitted curve in the direction sought with a large enough effect; inconclusive = small, poorly fitted or top-dose-only effect, or another doubt; inactive = no such curve, though single readings can be large; an effect the other way counts as inactive or inconclusive. Unless noted, % is set by controls: 0 for no effect and ±100 for the full control effect.

SMILES | CCT chaperon mod | MmCpn inh | Sfp inh | VDR inhibitor | PLK1 PBD inh | G9a block | Sfp inh conf | Sfp gel assay
CCOC(=O)c1c(NC(=O)c2ccccc2Cl)sc2c1CCc1ccccc1-2 | -1 | -20% | 11µM* | ? | 6.7µM* | 4.5µM* | 9.4µM* | .
O=C(N/N=C/c1ccc(N2CCCCC2)o1)C(O)(c1ccccc1)c1ccccc1 | . | 0% | 8.9µM* | . | . | 13µM* | 37µM* | .
CCN1CCN(C(=S)c2ccc(OC)cc2)CC1 | -2 | -2% | 11µM* | 0% | 9.5µM* | 11µM* | 15µM* | i
CCc1ccc(OCc2ccccc2C(=O)Nc2ccc3nc(C)cc(N)c3c2)cc1 | . | . | 13µM* | 44% | . | -42%[59 µM] | 47µM* | .
Cn1c(SCC(=O)c2cc3ccccc3o2)nnc1-c1ccccc1 | 2 | -4% | 13µM* | ? | ? | 11µM* | 53µM* | .
CCCC(=O)Nc1nnc2n1CCS2 | . | . | . | -3% | . | ? | . | .
CC(C)c1ccc(Cn2ccc3c4c(N)nc(NC5CC5)nc4ccc32)cc1 | . | . | 5µM* | 0% | . | . | 13µM* | ?
O=S(=O)(c1ccc2c(c1)CCC2)N1CCN(c2nc(-c3ccccc3)nc3ccccc23)CC1 | . | . | . | 1% | . | . | . | .
Nc1ccc2oc(-c3ccccc3Cl)nc2c1 | -1 | -4% | -1% | 13% | 5% | 34%[59 µM] | . | .
CCOC(=O)c1c(NC(=O)c2ccccc2)sc2c1CCc1ccccc1-2 | -1 | -2% | 1.3µM* | 71µM* | 6.7µM* | ? | 13µM* | .
Cc1cccc(NC(=O)N2CCCc3ccccc32)c1C | 0 | -3% | -3% | 15% | 3% | . | . | .
COc1ccc(CC(=O)Nc2nnc3n2CCS3)cc1 | . | . | . | 9% | . | ? | . | .
CCOc1ccc(S(=O)(=O)NCc2ccc3c(c2)CCN3C(=O)c2ccc(C)cc2)cc1 | . | . | . | 3% | . | 9%[59 µM] | . | .
COC(=O)c1c(NC(=O)c2ccc(C)o2)sc2c1CCCCC2 | -3 | -3% | 14µM* | -27% | -24% | -41%[59 µM] | 37µM* | i
CCCCS(=O)(=O)Nc1ccc(C)cn1 | 1 | -3% | 40µM* | ? | 21µM* | 7.1µM* | 47µM* | i
CC(=O)c1cccc(NC(=O)COc2ccccc2)c1 | -3 | -2% | 22% | 34% | -5% | -1%[59 µM] | . | .
CN1CCC(=C2c3ccccc3C=Cc3ccccc32)CC1 | 1 | 0% | 45µM*! | -20% | 0% | -23% | 83µM* | i
Cc1cc(NC(=O)CN2C(=O)CC(c3ccco3)Sc3ccccc32)no1 (stereo not given) | 0 | -4% | 2.5µM* | -17% | -16% | 13µM* | 15µM* | i
O=[N+]([O-])c1cc(Oc2cccnc2)cc([N+](=O)[O-])c1 | -6 | 3% | -2% | 17% | 4% | ? | . | .
COc1ccc(OC)c(Nc2nc(=O)c3cccnc3s2)c1 | 2 | -15% | 2.8µM* | 45µM* | 6.7µM* | 0.56µM* | 19µM* | .
C=C1C(=O)[C@]23[C@H](O)[C@H]1CC[C@H]2[C@@]12COC3(O)[C@H](O)[C@@H]1C(C)(C)CC[C@@H]2O | . | . | 13µM* | 7.1µM* | . | 7.1µM* | 26µM* | ?
CCOC(=O)c1sc2ccccc2c1S(=O)(=O)NCc1ccccc1OC | . | . | . | -15% | . | 3%[59 µM] | . | .
CCN(CC)C(=O)CSc1nc(O)c(Cc2ccc(OC)cc2)c(=O)[nH]1 | -3 | -4% | -6% | -6% | -29% | . | . | .
O=C(CSc1nnc(SCC(=O)c2ccco2)s1)c1ccco1 | 1 | 2% | 14µM* | -13% | 17µM* | -12%[59 µM] | 47µM* | ?
COc1ccc(-c2nc(-c3ccccc3)oc2Nc2c(C)cccc2C)cc1 | . | . | -17% | 14% | . | . | . | .
SMILES | CCT chaperon mod | MmCpn inh | Sfp inh | VDR inhibitor | PLK1 PBD inh | G9a block | Sfp inh conf | Sfp gel assay
COc1ccc(C)cc1Nc1n[n+](-c2ccccc2)c(-c2ccc(OC)c(OC)c2OC)s1 | -1 | -2% | -28% | -5% | -13% | . | . | .
CCCC(=O)N/C(N)=N/c1nc(C)c2cc(C)ccc2n1 | -11 | 1% | 16% | -1% | -5% | -5% | . | .
O=C(Cc1ccccc1)NO | . | . | 24% | -2% | . | -24%[2.33 µM] | . | .
CC(C)(C)C(=O)Nc1cccc(C(=O)OCc2cc(=O)n3nc(C4CC4)sc3n2)c1 | . | . | . | -1% | . | ? | . | .
O=C(CC(Nc1ccc(F)cc1)C(=O)O)c1ccccc1 (stereo not given) | -1 | 1% | 2.2µM* | ? | -22% | 10µM* | 15µM* | i
Clc1ccccc1CSc1nc2ccncc2[nH]1 | 0 | 3% | 56µM* | -14% | ? | 45µM* | ? | ?
C#CCOCCOCCOCCNc1nc(N2CCN(C(=O)Cn3cc(CCCCN)nn3)CC2)nc(N2CCN(C(=O)[C@H]([C@@H](C)CC)n3cc(CCCN=C(N)N)nn3)CC2)n1 | -2 | 1% | . | -20% | -1% | -4%[2.33 µM] | . | .
Cc1cccc(-n2c(O)c(C=Nc3c(C)n(C)n(-c4ccccc4)c3=O)c3ccccc3c2=O)n1 | -3 | -1% | 11% | 1% | -20% | ? | . | .
Cc1nn(CC(=O)N2CCC(C)CC2)c(=O)c2cc3occc3n12 | . | . | . | 12% | . | 3%[59 µM] | . | .
Cc1ccc2nc(CSc3nnc(NC(=O)COc4ccccc4F)s3)cc(=O)n2c1 | . | . | . | 5% | . | 18%[59 µM] | . | .
COc1ccccc1N1CCN(C(=O)c2oc3cc(C)cc(C)c3c2C)CC1 | -1 | 1% | 2µM* | 2% | 1% | -12%[59 µM] | 47µM* | i
Cn1c(=O)c2c(SCC(=O)NCc3ccco3)nc(-c3ccccc3)nc2n(C)c1=O | . | . | . | 2% | . | -3%[59 µM] | . | .
Cc1ccc(Nc2nc(-c3sc(NC(=O)c4ccco4)nc3C)cs2)cc1 | 0 | -5% | 16µM* | -6% | -7% | ? | 53µM* | ?
